A selection: hits, their analogues and other compounds. The true share with any hit is near 2.8%.
HIF-2a inh = blocks HIF-2a reporter activity; 0.72% of 360,000 active; AID 624352; 786-0 RCC cells HIF-2a reporter, luciferase luminescence, overnight; inhibition, % at 18.8 µM;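 active = inhibition of the luminescence signal of 40% or more relative to plate controls, in a single-dose primary screen at 18.75 µM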
TRPM1 prom inh = reduces MITF-dependent TRPM1 promoter luciferase signal; SK-MEL-5 TRPM1 promoter luciferase, 24 h; inhibition, % at 12.5 µM; 0.83% of 330,000 active; AID 488899;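 active = mean inhibition across replicates of 60% or more, whatever share of single replicates reaches that level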
Peg3 promoter = Peg3 promoter activity inhibition | AID 588405 | 1.7% of 360,000 active | inhibition, % at 20 µM | HeLa PEG-Prom luciferase reporter, luminescence, overnight;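 active = inhibition of at least 50% at 20 µM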
B2AR ag = activates human beta-2 adrenergic receptor causing internalization | response, % (concentration not given with the values) | 0.43% of 340,000 active | P07550 | Am2.2-beta2AR cells, FAP receptor internalization, flow cytometry;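 active = response above a set limit, near 3 SD of response in nonfluorescent compounds, cut at about 42% in these data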
CF NFkB inh = blocks PAF-induced NF-kB reporter in cystic fibrosis cells | KKLEB NF-kB-GFP reporter, GFP fluorescence overnight | inhibition, % at 5 µM | 0.86% of 360,000 active | AID 588850;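 active = at least 50% inhibition at 5 µM, scaled per plate between neutral and stimulator controls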;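 also: PAF is a Pseudomonas aeruginosa culture filtrate used as stimulus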
KKLEB tox = CF airway cell cytotoxicity counter-screen; KKLEB CF airway cells viability, ATPlite luminescence, overnight; hits give low values; cells stimulated with P. aeruginosa culture filtrate; activity change (cytotoxicity), % at 5 µM; 0.36% of 360,000 active; AID 602141;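 active = corrected activity change at or below -50% at 5 µM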
Mdm2-MdmX confirm = confirmation of inhibitors of human Mdm2/MdmX interaction, set 2. shares compounds with HIF-2a inh. SaOS-2 split-luciferase Mdm2/MdmX complementation, luminescence. inhibition, % at 8 µM. 99% of 740 active;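 active = mean inhibition of the luminescence signal across two replicates at or above 26 percent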
Target sequence (O15151 whole entry, looked up): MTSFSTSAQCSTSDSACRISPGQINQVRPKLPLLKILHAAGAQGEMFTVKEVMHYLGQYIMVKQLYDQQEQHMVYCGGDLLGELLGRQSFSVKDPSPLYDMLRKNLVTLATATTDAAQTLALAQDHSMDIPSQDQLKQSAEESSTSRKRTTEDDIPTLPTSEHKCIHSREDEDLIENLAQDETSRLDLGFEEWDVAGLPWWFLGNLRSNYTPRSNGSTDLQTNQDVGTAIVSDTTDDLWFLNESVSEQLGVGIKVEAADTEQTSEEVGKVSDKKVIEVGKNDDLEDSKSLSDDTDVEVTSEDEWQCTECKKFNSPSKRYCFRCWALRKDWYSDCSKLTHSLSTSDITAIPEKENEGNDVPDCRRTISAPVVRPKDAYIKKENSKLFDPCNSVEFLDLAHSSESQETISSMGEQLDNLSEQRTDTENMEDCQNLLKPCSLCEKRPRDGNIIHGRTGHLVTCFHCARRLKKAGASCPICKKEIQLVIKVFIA
Target sequence (Q00987 whole entry, looked up): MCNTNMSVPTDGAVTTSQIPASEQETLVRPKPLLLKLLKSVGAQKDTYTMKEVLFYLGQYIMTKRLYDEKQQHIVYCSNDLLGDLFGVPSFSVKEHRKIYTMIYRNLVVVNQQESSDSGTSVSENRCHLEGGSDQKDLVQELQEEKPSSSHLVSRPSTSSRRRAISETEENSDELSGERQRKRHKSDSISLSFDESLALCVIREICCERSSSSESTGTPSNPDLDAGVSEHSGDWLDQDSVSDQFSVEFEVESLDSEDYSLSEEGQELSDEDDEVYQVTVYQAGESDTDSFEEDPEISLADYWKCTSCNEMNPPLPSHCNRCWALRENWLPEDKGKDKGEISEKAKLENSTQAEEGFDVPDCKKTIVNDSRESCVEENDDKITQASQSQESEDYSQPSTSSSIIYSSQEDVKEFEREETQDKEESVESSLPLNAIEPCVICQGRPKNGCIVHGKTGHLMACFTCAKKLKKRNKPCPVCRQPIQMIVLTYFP
HIF-2a inh conf = HIF-2a inhibition, single concentration confirmation | shares compounds with HIF-2a inh | 786-0 RCC cells, HIF-2a luciferase reporter luminescence, overnight | inhibition, % at 18.8 µM | 56% of 1,800 active | AID 651580;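 active = mean inhibition across four replicates of at least 40 percent at the single tested concentration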
HIF-1a counter = counter-screen for HIF-2a inhibitors: HIF-1a inhibition in MiaPaCa-2 cells; 72% of 1,800 active; MiaPaCa-2 HIF-1a luciferase reporter, desferoxamine, overnight; inhibition, % at 18.8 µM; AID 651589; shares compounds with HIF-2a inh;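 active = mean inhibition of the reporter signal across four replicates at the single tested dose of 50% or more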
Of the large screens only hits and unclear results are named; the others gave an inactive call (follow-up assays come after a bar, where shown).

COc1ccccc1/C=C/C(=O)c1ccccc1	none
Cc1c(C(=O)N/N=C/c2c(O)ccc3ccccc23)nnn1-c1nonc1N	none | Mdm2-MdmX confirm 92.0
c1ccc2c(c1)nc(N1CCCCCC1)c1nncn12	none (no result: TRPM1 prom inh, B2AR ag)
O=C(c1ccc(S(=O)(=O)N2CCCCC2)cc1)N1CCN(c2ccccc2)CC1	none
Cc1ccc2c(c1)=N/C(=N\c1[nH]c(O)c3ccccc13)N=2	HIF-2a inh 75.7, Peg3 promoter 89.8 (no result: TRPM1 prom inh, B2AR ag) | HIF-2a inh conf inactive | HIF-1a counter 94.6
FC(F)(F)c1nnc(-c2ccccc2)nc1Sc1ccccc1	HIF-2a inh 78.4, Peg3 promoter 71.7 | HIF-2a inh conf inactive | HIF-1a counter 66.6
O=C(c1cc(-c2ccccc2)on1)N(Cc1cccnc1)C(c1ccccn1)c1nc2ccccc2[nH]1 (stereo not drawn)	none (no result: TRPM1 prom inh, B2AR ag)
CC1CCCN(S(=O)(=O)c2ccc3c(c2)OCCO3)C1 (stereo not drawn)	none (no result: TRPM1 prom inh, B2AR ag)
COc1ccccc1CNC(=O)C1(C)CCCCN1C (stereo not drawn)	none (no result: TRPM1 prom inh, B2AR ag)
O=C(CSc1nnc(-c2ccc(Br)cc2)o1)Nc1cccc(C(=O)O)c1	HIF-2a inh 63.0, TRPM1 prom inh 88.3 | HIF-2a inh conf 63.4 | HIF-1a counter inactive
Cc1nc2ccccc2n1-c1nc(-c2ccco2)cc(C(F)(F)F)n1	HIF-2a inh 45.9, TRPM1 prom inh 75.5, Peg3 promoter 71.9, CF NFkB inh 93.9, KKLEB tox -81.9 | HIF-2a inh conf inactive | HIF-1a counter 80.1
COc1ccc2c(c1)CCC1(C)CC(=O)C(Br)=C21 (stereo not drawn)	none (no result: TRPM1 prom inh, B2AR ag)
CC1=CC(C)(C)N(C(=O)CCl)c2cc(C)ccc21	none
O=c1cc(-c2ccccc2)oc2ccc3ccccc3c12	HIF-2a inh 51, KKLEB tox -67 (no result: TRPM1 prom inh, B2AR ag) | HIF-2a inh conf 70 | HIF-1a counter 57
COc1cc(C=CC(=O)c2cc(OC)c(OC)c(OC)c2)cc(OC)c1OC	HIF-2a inh 59, TRPM1 prom inh 67, Peg3 promoter 71 | HIF-2a inh conf 89 | HIF-1a counter 105
CC(=O)Oc1ccc(C2C3=C(CC(C)(C)CC3=O)Nc3cc4c(cc32)OCCO4)cc1 (stereo not drawn)	none
COC(=O)c1cc(=O)n(Cc2ccco2)c(=Nc2ccc(F)c(Cl)c2)s1	HIF-2a inh 67.4, Peg3 promoter 102.2 | HIF-2a inh conf 62.3 | HIF-1a counter 105.3
FC(F)(F)c1cccc(Sc2nc(-c3ccccc3)nnc2C(F)(F)F)c1	HIF-2a inh 44.5 | HIF-2a inh conf inactive | HIF-1a counter 69.9
O=C(CCl)N(c1ccccc1)C1CCCCC1	HIF-2a inh 60.7, TRPM1 prom inh 95.2, Peg3 promoter 110.0, CF NFkB inh 92.1, KKLEB tox -91.6 | Mdm2-MdmX confirm 103.5 | HIF-2a inh conf 91.8 | HIF-1a counter 105.5
COc1ccc(C(=S)N2CCCC2)cc1	none
Cc1cccc(C)c1-n1nnnc1C1(C)CCC(=O)N1Cc1cccnc1 (stereo not drawn)	none (no result: TRPM1 prom inh, Peg3 promoter, B2AR ag, CF NFkB inh, KKLEB tox)
COc1cccc(C(=O)NNS(=O)(=O)c2ccccc2)c1	none (no result: TRPM1 prom inh, B2AR ag)
COc1ccc2cc(C(=O)/C=C/c3cc(OC)c(OC)c(OC)c3)ccc2c1	none
CN(C)c1ncnc2c1ncn2C1OC(CO)C(O)C1O (stereo not drawn)	HIF-2a inh 52.0 | HIF-2a inh conf inactive | HIF-1a counter inactive
NCCCCCc1nnc(SCc2ccccc2Cl)o1	HIF-2a inh 67.7 | HIF-2a inh conf 83.5 | HIF-1a counter 67.8
Cc1ccc2ccc(C(Nc3ccccn3)c3ccccc3)c(O)c2n1 (stereo not drawn)	none (no result: TRPM1 prom inh)
COC(=O)C[C@H]1C[C@H]2c3cc(NC(=O)Nc4ccc(C(F)(F)F)cc4)ccc3O[C@H]2[C@@H](CO)O1	none (no result: TRPM1 prom inh, B2AR ag)
O=C(N/N=C/c1coc2ccccc2c1=O)c1ccccc1	none
Nc1ncnc2c1ncn2C1C=C(CO)C(O)C1O (stereo not drawn)	HIF-2a inh 43.5 | HIF-2a inh conf inactive | HIF-1a counter 81.1
Cc1[nH]nc2c1C(c1cc(Br)cs1)C(C#N)=C(N)O2 (stereo not drawn)	HIF-2a inh 42.8, CF NFkB inh 59.7 | HIF-2a inh conf 40.4 | HIF-1a counter 91.9
Cc1c(NC(=O)CSc2nnc3c4ccccc4n(CCc4ccccc4)c3n2)c(=O)n(-c2ccccc2)n1C	none | Mdm2-MdmX confirm 101
N#C/C(=C\c1c(N(Cc2ccccc2)Cc2ccccc2)nc2ccccn2c1=O)C(N)=O	none
O=C(Nc1cc(C(F)(F)F)cc(C(F)(F)F)c1)Nc1cnn(-c2ccc([N+](=O)[O-])cc2)c1C(F)(F)F	HIF-2a inh 57, TRPM1 prom inh 70, Peg3 promoter 96, CF NFkB inh 77, KKLEB tox -69 | Mdm2-MdmX confirm 103 | HIF-2a inh conf inactive | HIF-1a counter 106
OCC1OC(n2ccc3c2ncn2ncnc32)C(O)C1O (stereo not drawn)	HIF-2a inh 54.0, CF NFkB inh 68.4, KKLEB tox -57.1 (no result: TRPM1 prom inh, B2AR ag) | HIF-2a inh conf inactive | HIF-1a counter 54.1
CCOc1cccc(/C=N/Nc2ccc(S(=O)(=O)N(CC)CC)cn2)c1O	none | Mdm2-MdmX confirm 91
COc1ccc(C(N)c2csc(Nc3ccc(C(F)(F)F)cn3)n2)cc1 (stereo not drawn)	none (no result: TRPM1 prom inh, B2AR ag)
Cc1nn(-c2ccccc2)c(Cl)c1/C=N/NC(=O)OC(C)(C)C	none
O=[N+]([O-])c1ccc(-c2ccc(/C=N/Nc3nc(N4CCCC4)nc(N4CCCC4)n3)o2)cc1	TRPM1 prom inh 68.5, KKLEB tox -62.0 | Mdm2-MdmX confirm 90.8
O=C(Nc1sc2c(c1C(=O)O)CCC2)c1ccccc1Cl	HIF-2a inh 68.0 | HIF-2a inh conf 96.9 | HIF-1a counter inactive
COc1cccc(NC(=O)Nc2nnc([C@@H]3C[C@H](O)[C@@H](CO)O3)s2)c1	none (no result: TRPM1 prom inh, B2AR ag)
CCOC(=O)c1cnc2ccc(C(=O)OC)cc2c1Nc1cccc(C(=O)O)c1	none
COc1c(C)cc(C(O)c2ncc(-c3cccc(F)c3)[nH]2)cc1C (stereo not drawn)	none (no result: TRPM1 prom inh, B2AR ag)
O=S1(=O)C=C(Sc2nc3cc(Cl)ccc3o2)c2ccccc21	TRPM1 prom inh 68.4, Peg3 promoter 101.6, CF NFkB inh 88.0, KKLEB tox -100.3 | Mdm2-MdmX confirm 103.2
O=C(Nc1ccc(N2CCOCC2)c(Cl)c1)c1ccc([N+](=O)[O-])o1	HIF-2a inh 81, TRPM1 prom inh inconclusive, Peg3 promoter 106, CF NFkB inh 74 | HIF-2a inh conf inactive | HIF-1a counter 77
O=C1NC[C@@H](CCCCN2CCN(CC3CCCCC3)C(=O)C2=O)N(CC2CCCCC2)C1=O	none (no result: TRPM1 prom inh, Peg3 promoter, B2AR ag, CF NFkB inh, KKLEB tox)
Cc1ccc(S(=O)(=O)N(C)C)cc1NC(=O)C(C)OC(=O)CC1CC2CCC1C2 (stereo not drawn)	none (no result: TRPM1 prom inh, B2AR ag)
Cc1ccc(-c2nc3n(n2)Cc2ccccc2-3)cc1	none
CC(=O)Nc1ccc(Oc2sc(C(=O)c3ccccc3)c(N)c2C#N)cc1	HIF-2a inh 54.3 | HIF-2a inh conf 43.0 | HIF-1a counter inactive

Bioassay records from PubChem.
